{"source": "the supplement of paper PMC10849652", "note": "Of roughly 7,900 targets only a part is listed; those with a hit were picked by preference. About 0.6% of all pairs of compound and target were hits.", "data": [{"compound": "CC(C)C1=C2N=C(C=C(N2N=C1)NCC3=CC=CC=C3)NCCCCCCN", "assay": "log2 fold change, soluble protein after heating vs DMSO (PISA); higher = thermal stabilisation; K562 cells, 10 uM, 30 min; active = over 0.2 and 3.5 SD of the protein, either way, in both replicates (recomputed)", "in_short": "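Aliquots of K562 cells (2×10^6 cells/mL) treated with 10 μM compound for 30 min were heated for 3 min over 48°C-58°C. After pooling and extraction in PBS with 0.5% NP-40 at 4°C, soluble protein from a 21,000xg, 90 min spin was quantified by TMTpro 16plex LC-MS/MS with channel sums equalised. Thermal stability is expressed against control samples, from duplicates, as a log2 fold change.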", "values": [{"target": "PCLAF (UniProt Q15004)", "log2 fold change": "0.184 (inactive)"}, {"target": "PTGFRN (UniProt Q9P2B2)", "log2 fold change": "0.222 (active)"}, {"target": "PSMD7 (UniProt P51665)", "log2 fold change": "0.019 (inactive)"}, {"target": "POTEI (UniProt P0CG38)", "sequence (P0CG38 whole entry, looked up)": "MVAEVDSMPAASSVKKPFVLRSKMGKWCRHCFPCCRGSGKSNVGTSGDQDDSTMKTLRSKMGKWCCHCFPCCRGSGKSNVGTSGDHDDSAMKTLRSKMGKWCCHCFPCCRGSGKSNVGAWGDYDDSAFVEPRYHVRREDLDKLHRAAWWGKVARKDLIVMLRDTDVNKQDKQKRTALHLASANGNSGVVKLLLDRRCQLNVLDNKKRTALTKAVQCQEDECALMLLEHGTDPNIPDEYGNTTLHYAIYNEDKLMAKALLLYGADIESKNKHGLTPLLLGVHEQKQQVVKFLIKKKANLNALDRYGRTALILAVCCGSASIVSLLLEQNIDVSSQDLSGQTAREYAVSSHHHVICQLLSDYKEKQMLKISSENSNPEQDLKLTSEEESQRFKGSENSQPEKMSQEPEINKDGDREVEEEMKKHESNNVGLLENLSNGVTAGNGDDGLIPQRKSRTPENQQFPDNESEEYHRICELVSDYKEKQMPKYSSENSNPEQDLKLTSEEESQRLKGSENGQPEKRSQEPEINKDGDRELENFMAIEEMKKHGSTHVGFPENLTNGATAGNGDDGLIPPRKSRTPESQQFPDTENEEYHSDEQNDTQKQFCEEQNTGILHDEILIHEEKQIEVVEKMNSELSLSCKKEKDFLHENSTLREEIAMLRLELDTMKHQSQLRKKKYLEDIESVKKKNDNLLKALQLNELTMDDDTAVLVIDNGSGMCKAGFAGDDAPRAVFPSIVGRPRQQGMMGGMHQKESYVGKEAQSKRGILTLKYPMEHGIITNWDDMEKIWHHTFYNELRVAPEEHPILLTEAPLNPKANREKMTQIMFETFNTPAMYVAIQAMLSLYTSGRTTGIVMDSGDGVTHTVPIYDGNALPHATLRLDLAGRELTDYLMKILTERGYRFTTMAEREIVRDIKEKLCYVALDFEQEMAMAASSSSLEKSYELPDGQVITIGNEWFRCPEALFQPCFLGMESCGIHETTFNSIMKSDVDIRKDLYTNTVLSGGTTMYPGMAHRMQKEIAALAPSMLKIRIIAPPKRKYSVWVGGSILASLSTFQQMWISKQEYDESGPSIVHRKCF", "log2 fold change": "0.059 (inactive)"}, {"target": "POMP (UniProt Q9Y244)", "sequence (Q9Y244 whole entry, looked up)": "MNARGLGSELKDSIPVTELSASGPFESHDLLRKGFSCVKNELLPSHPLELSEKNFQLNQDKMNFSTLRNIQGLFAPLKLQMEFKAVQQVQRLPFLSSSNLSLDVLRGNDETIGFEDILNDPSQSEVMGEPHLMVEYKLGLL", "log2 fold change": "0.009 (inactive)"}, {"target": "PRKACB isoform 2 (UniProt P22694)", "log2 fold change": "-0.012 (inactive)"}, {"target": "PPP2R5A (UniProt Q15172)", "log2 fold change": "-0.193 (inactive)"}, {"target": "PHKA2 (UniProt P46019)", "log2 fold change": "-0.143 (inactive)"}, {"target": "PCTP (UniProt Q9UKL6)", "sequence (Q9UKL6 whole entry, looked up)": "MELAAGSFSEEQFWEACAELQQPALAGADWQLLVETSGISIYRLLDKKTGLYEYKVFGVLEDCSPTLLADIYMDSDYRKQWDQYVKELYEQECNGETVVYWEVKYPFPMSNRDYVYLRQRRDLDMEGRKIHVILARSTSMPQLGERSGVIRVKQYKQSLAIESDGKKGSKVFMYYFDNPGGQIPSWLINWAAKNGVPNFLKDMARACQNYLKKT", "log2 fold change": "-0.266 (active)"}, {"target": "PEX11B (UniProt O96011)", "log2 fold change": "0.075 (inactive)"}, {"target": "PRKAR1B (UniProt P31321)", "log2 fold change": "-0.11 (inactive)"}, {"target": "PTPMT1 (UniProt Q8WUK0)", "log2 fold change": "-0.579 (active)"}, {"target": "POLD1 (UniProt P28340)", "sequence (P28340 whole entry, looked up)": "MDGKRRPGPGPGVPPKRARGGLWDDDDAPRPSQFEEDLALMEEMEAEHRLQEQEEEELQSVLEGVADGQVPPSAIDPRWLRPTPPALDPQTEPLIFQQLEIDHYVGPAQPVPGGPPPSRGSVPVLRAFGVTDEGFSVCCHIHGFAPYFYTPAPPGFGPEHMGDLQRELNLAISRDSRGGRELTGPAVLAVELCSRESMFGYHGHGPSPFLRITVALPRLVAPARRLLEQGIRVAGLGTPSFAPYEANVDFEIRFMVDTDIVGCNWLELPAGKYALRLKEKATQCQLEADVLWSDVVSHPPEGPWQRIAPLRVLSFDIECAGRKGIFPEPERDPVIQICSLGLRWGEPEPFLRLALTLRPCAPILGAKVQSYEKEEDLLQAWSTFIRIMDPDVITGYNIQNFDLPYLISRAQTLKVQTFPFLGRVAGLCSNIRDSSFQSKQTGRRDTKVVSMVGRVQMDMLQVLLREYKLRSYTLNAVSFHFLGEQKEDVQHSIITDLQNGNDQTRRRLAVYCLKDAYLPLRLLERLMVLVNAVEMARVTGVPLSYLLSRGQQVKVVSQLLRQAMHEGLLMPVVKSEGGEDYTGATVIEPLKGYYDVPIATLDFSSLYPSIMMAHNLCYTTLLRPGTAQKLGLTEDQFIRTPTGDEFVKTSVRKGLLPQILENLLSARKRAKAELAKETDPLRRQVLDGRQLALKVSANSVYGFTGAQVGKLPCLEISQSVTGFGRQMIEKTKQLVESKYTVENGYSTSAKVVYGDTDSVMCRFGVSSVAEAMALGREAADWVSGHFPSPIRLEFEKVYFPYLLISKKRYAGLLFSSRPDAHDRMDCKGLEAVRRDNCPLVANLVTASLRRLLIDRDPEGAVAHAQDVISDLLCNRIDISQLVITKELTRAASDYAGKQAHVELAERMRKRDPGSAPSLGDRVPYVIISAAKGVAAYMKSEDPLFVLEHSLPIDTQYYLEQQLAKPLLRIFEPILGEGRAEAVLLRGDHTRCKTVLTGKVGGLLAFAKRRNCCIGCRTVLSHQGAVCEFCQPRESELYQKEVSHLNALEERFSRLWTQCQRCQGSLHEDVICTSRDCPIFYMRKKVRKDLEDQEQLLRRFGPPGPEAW", "log2 fold change": "-0.12 (inactive)"}, {"target": "PSMD9 (UniProt O00233)", "sequence (O00233 whole entry, looked up)": "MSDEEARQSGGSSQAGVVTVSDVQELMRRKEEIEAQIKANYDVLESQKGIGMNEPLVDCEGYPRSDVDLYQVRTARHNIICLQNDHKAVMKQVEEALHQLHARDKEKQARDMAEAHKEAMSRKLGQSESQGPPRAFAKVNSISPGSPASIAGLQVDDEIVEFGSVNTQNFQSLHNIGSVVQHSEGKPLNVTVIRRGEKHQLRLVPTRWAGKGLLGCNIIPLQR", "log2 fold change": "0.069 (inactive)"}, {"target": "QRICH1 (UniProt Q2TAL8)", "log2 fold change": "-0.321 (inactive)"}, {"target": "PNPLA8 (UniProt Q9NP80)", "log2 fold change": "-0.06 (inactive)"}, {"target": "POLA1 (UniProt P09884)", "log2 fold change": "-0.151 (inactive)"}, {"target": "PSMD1 (UniProt Q99460)", "log2 fold change": "0.054 (inactive)"}, {"target": "PHKA1 (UniProt P46020)", "log2 fold change": "0.011 (inactive)"}, {"target": "PPP2R5C isoform 5 (UniProt Q13362)", "log2 fold change": "-0.061 (inactive)"}, {"target": "PTRHD1 (UniProt Q6GMV3)", "log2 fold change": "0.139 (inactive)"}, {"target": "PSMC5 (UniProt P62195)", "log2 fold change": "0.009 (inactive)"}, {"target": "PDLIM7 (UniProt Q9NR12)", "sequence (Q9NR12 whole entry, looked up)": "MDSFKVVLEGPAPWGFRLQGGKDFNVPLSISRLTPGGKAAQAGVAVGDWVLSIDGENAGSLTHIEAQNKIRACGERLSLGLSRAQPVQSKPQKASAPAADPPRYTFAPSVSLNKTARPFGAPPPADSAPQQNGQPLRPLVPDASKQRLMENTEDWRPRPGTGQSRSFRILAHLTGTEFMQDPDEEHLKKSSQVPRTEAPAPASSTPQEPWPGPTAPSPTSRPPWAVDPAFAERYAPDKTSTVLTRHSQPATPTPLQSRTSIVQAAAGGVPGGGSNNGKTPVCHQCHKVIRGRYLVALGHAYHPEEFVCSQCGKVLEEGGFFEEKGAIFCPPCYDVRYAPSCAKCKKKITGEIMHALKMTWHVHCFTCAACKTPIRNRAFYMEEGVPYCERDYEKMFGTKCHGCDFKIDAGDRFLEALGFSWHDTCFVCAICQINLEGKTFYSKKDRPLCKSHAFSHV", "log2 fold change": "0.024 (inactive)"}, {"target": "PTTG1 (UniProt O95997)", "log2 fold change": "-0.002 (inactive)"}, {"target": "PEX16 isoform 2 (UniProt Q9Y5Y5)", "sequence (Q9Y5Y5 whole entry, looked up)": "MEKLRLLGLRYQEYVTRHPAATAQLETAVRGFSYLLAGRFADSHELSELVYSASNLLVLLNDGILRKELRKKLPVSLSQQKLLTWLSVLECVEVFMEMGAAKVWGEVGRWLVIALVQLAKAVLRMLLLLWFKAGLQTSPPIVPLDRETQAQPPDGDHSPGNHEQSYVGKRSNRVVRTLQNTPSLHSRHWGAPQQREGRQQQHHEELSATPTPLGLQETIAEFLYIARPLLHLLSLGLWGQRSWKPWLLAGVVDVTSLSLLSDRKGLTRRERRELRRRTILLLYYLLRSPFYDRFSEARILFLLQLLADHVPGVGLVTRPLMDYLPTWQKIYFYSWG", "log2 fold change": "-0.407 (active)"}, {"target": "PCYT1B (UniProt Q9Y5K3)", "log2 fold change": "-0.172 (inactive)"}, {"target": "PSMD13 (UniProt Q9UNM6)", "sequence (Q9UNM6 whole entry, looked up)": "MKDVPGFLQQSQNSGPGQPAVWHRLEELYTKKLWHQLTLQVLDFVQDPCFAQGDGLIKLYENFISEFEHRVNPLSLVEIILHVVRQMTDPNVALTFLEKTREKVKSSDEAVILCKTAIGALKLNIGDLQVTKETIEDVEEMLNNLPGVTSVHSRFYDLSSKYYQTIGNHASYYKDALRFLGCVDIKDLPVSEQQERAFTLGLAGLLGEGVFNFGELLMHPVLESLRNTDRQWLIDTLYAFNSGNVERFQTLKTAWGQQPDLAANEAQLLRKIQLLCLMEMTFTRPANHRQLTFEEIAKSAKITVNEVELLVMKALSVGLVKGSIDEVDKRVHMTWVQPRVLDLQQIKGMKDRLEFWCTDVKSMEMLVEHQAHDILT", "log2 fold change": "0.009 (inactive)"}, {"target": "PIP4P1 isoform 2 (UniProt Q86T03)", "sequence (Q86T03 whole entry, looked up)": "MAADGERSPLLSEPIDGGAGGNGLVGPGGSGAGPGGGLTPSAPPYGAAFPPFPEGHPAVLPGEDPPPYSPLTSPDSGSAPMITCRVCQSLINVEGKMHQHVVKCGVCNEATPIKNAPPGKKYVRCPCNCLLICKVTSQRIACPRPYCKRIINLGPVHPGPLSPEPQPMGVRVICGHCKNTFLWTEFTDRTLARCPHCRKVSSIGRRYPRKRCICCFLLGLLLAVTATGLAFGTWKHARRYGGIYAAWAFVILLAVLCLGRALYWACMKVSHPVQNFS", "log2 fold change": "-0.329 (active)"}, {"target": "PIP4K2A (UniProt P48426)", "sequence (P48426 whole entry, looked up)": "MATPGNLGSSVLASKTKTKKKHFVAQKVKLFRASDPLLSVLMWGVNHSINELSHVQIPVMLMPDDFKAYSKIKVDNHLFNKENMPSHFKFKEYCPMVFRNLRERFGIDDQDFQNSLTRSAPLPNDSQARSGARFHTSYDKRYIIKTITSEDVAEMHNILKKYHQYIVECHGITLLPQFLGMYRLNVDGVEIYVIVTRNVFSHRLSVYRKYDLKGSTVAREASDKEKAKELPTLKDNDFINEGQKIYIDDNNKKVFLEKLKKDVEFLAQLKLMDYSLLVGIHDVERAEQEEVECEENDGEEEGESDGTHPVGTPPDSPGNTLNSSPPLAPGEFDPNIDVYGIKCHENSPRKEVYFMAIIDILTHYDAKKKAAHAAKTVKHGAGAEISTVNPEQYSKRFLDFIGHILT", "log2 fold change": "0.074 (inactive)"}, {"target": "PRIM1 (UniProt P49642)", "log2 fold change": "-0.319 (active)"}, {"target": "PRKAR2A (UniProt P13861)", "log2 fold change": "-0.002 (inactive)"}, {"target": "PLSCR1 (UniProt O15162)", "sequence (O15162 whole entry, looked up)": "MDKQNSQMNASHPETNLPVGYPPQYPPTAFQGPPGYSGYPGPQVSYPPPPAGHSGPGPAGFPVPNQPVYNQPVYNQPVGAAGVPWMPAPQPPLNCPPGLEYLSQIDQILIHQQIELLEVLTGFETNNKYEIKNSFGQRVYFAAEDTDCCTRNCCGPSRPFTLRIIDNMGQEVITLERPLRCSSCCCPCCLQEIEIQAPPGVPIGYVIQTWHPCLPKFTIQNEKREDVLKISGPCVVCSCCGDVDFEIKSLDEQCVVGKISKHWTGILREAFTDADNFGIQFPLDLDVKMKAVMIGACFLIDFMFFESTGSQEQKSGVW", "log2 fold change": "0.031 (inactive)"}, {"target": "PHKG2 (UniProt P15735)", "log2 fold change": "-0.041 (inactive)"}, {"target": "POLR3D (UniProt P05423)", "log2 fold change": "-0.158 (inactive)"}, {"target": "PDE4DIP isoform 4 (UniProt Q5VU43)", "log2 fold change": "0.035 (inactive)"}, {"target": "PLA2G15 (UniProt Q8NCC3)", "log2 fold change": "-0.024 (inactive)"}]}]}
